Key:
Assay in all cases: log2 ratio of Biotin-Ahx-Ub-VS probe labelling (fragment/DMSO); higher = less target engagement (more negative = stronger competition), active = hit call of the paper (q ≤ 0.05, log2 ratio ≤ -1)
Settings in all cases: compound concentration: 200 uM; treatment time: 3 h
OTUD6B = biological target: T1, OTUD6B (UniProt Q8N6M0)
T1 sequence (whole entry): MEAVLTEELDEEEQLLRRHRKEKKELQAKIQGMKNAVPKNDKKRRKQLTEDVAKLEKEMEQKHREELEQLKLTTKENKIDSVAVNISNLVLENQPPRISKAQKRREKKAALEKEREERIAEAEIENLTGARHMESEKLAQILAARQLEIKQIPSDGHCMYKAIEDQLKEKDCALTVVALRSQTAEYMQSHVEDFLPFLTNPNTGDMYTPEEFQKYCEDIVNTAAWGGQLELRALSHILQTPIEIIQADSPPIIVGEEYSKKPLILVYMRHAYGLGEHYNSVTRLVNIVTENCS
Method in brief: (§1)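 Average log2 ratios of fragment over vehicle were obtained by unpaired t-test from global-median-normalised Spectronaut label-free quantities. Proteins with ≥2 unique peptides were included. HEK293T lysate (495 µg per sample) was treated in triplicate with fragment at 200 µM or vehicle for 3 h, then with Biotin-Ahx-Ub-VS at 0.5 µM final for 1 h, and labelled DUBs were NeutrAvidin-enriched and run by diaPASEF LC-MS/MS.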

OTUD7B = biological target: T2, OTUD7B (UniProt Q6GQQ9)
T2 sequence (whole entry): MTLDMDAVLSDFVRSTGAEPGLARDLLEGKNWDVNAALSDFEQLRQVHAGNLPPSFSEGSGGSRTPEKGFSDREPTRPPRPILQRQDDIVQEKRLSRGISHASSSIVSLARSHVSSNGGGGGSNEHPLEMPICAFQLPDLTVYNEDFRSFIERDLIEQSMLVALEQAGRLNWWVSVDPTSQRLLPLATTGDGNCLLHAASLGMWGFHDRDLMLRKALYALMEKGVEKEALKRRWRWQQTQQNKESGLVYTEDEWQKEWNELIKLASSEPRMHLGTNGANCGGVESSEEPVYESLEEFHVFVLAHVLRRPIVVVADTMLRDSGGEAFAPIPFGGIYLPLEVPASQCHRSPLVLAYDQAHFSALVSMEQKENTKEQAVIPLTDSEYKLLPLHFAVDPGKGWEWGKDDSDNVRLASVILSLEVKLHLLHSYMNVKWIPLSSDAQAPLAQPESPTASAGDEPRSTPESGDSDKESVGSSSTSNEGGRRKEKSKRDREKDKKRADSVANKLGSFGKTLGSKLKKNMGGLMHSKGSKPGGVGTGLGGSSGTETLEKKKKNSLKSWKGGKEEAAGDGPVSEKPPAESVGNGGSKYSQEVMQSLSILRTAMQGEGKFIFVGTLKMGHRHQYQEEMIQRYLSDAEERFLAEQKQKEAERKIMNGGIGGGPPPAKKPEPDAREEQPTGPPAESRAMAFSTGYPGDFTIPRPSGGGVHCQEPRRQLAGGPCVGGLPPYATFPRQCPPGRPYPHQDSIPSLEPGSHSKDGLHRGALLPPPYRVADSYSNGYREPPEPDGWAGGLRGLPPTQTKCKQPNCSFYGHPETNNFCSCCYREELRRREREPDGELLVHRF
Method in brief: as §1

PRPF8 = PRPF8 (UniProt Q6P2Q9)
Method in brief: as §1

PSMD7 = biological target: T3, PSMD7 (UniProt P51665)
T3 sequence (whole entry): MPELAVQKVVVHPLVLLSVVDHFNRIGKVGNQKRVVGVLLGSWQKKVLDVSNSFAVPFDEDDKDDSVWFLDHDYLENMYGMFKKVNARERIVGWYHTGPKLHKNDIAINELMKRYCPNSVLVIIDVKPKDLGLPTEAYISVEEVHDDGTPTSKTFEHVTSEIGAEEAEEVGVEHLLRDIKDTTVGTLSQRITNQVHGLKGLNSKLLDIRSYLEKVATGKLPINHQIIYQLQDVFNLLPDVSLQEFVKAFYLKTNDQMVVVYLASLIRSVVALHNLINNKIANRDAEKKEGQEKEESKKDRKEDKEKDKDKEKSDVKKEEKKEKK
Method in brief: as §1

UCHL1 = UCHL1 (UniProt P09936)
Method in brief: as §1

UCHL3 = biological target: T4, UCHL3 (UniProt P15374)
T4 sequence (whole entry): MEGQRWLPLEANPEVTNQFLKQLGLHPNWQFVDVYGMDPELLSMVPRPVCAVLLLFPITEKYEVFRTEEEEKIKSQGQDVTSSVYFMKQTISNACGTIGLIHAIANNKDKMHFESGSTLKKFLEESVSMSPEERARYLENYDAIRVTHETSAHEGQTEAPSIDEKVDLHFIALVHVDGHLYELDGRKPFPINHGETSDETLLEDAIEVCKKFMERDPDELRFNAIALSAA
Method in brief: as §1

UCHL5 = biological target: T5, UCHL5 (UniProt Q9Y5K5)
T5 sequence (whole entry): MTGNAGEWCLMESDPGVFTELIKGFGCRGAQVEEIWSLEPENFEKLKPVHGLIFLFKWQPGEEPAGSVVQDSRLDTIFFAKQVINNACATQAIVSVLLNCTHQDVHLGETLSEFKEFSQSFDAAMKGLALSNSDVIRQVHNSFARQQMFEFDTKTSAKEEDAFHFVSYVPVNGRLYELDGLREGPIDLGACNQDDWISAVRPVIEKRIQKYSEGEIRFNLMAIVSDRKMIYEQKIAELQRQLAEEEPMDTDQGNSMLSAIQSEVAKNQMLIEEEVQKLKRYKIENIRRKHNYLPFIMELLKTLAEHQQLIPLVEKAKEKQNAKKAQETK
Method in brief: as §1

USP10 = USP10 (UniProt Q14694)
Method in brief: as §1

USP15 = biological target: T6, USP15 (UniProt Q9Y4E8)
T6 sequence (whole entry): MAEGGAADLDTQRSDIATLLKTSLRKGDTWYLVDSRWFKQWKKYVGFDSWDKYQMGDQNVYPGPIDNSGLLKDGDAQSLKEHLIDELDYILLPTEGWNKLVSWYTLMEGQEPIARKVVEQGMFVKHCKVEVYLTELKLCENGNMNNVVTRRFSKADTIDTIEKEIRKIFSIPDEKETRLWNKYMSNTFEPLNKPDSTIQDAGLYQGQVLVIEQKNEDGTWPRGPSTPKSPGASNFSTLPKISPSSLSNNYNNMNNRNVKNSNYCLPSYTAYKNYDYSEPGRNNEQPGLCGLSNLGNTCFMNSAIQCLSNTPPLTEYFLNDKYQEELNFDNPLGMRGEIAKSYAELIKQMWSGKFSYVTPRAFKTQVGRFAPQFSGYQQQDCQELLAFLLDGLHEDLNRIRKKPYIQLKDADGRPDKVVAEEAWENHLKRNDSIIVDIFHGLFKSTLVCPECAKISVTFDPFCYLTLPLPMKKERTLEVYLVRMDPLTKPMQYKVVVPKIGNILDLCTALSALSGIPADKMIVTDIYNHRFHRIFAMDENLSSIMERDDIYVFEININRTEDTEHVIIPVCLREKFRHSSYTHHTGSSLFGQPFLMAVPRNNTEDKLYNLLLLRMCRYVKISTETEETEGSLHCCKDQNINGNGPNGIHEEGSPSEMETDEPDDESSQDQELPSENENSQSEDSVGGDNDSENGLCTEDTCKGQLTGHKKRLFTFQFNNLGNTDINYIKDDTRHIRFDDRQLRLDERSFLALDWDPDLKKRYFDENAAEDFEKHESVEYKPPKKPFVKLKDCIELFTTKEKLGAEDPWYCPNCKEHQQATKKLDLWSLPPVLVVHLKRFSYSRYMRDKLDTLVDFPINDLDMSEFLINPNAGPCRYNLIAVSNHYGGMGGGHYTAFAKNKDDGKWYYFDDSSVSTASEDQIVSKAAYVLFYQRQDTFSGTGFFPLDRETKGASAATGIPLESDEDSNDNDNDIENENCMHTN
Method in brief: as §1

USP16 = USP16 (UniProt Q9Y5T5)
Method in brief: as §1

Measured: log2 ratio of Biotin-Ahx-Ub-VS probe labelling

UCHL1, sequence (P09936 whole entry, looked up): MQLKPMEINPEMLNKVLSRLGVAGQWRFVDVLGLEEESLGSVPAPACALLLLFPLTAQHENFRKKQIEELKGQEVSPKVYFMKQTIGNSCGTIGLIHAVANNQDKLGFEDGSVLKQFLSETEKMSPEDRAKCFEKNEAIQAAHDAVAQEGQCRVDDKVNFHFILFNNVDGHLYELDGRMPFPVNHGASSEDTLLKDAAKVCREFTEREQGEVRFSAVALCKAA
USP10, sequence (Q14694 whole entry): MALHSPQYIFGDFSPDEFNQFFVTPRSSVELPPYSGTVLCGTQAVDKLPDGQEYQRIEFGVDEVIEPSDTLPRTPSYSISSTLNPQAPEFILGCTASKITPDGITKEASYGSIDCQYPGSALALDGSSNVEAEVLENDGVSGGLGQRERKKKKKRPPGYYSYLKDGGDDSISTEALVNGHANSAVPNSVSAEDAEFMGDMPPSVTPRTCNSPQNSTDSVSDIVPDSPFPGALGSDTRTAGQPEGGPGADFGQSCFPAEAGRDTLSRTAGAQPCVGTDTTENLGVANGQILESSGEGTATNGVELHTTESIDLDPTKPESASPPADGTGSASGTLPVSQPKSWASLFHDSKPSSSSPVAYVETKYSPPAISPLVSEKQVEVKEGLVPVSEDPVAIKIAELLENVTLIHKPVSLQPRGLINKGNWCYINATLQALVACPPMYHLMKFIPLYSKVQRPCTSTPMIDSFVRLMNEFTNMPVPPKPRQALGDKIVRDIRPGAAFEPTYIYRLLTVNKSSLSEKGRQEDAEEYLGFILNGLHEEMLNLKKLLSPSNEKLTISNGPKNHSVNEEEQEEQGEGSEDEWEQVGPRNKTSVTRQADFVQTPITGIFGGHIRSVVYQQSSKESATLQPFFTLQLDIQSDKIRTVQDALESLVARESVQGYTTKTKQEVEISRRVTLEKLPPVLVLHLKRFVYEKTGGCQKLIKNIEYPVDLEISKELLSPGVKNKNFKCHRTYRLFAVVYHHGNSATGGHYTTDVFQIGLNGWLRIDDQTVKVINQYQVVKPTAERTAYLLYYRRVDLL
USP16, sequence (Q9Y5T5 whole entry, looked up): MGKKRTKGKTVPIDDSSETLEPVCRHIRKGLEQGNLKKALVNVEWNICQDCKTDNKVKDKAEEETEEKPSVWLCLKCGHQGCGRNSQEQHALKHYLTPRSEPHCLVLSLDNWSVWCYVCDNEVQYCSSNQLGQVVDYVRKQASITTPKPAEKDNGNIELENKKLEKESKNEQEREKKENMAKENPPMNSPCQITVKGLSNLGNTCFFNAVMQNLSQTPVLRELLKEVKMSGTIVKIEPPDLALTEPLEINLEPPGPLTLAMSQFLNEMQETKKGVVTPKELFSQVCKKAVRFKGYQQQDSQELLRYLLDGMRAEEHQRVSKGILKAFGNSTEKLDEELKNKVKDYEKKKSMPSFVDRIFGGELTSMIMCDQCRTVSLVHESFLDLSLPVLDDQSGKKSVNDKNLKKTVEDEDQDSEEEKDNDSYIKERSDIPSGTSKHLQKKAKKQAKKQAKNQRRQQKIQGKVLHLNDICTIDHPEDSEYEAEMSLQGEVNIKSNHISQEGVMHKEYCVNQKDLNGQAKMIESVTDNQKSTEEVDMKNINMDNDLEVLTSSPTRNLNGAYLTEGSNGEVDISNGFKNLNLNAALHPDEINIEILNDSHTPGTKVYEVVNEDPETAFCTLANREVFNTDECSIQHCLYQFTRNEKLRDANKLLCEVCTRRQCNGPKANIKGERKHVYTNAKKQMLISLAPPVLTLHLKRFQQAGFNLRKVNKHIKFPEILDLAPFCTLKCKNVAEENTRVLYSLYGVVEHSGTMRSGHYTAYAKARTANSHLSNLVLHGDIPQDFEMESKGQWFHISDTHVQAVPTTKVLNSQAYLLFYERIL

Cc1cccc2nc(CCNC(=O)CCl)cn12.Cl
inactive: OTUD6B -0.459 | OTUD7B -0.556 | PRPF8 -0.224 | PSMD7 -0.141 | UCHL3 -0.0466 | UCHL5 -0.344 | USP10 -0.121 | USP15 -0.369 | USP16 0.0184
active: UCHL1 -2.08
